A short description of assay [1]: binders of probe aFSTL3 on microarray, primary screen, stem cell growth factor project, biochemical, small-molecule microarray, fluorescence 635/667 (AID 1064).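 Also: measures binding of the biotinylated anti-FSTL3 antibody to printed compounds.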 The note with it: higher = more signal.
Assay [2] can be described thus: binders from COS7 lysate, DM2A8 probe, primary screen, torsin A project, cell lysate, small-molecule microarray, fluorescence 635/667 (AID 1065). The settings on record: higher = more signal, COS7 lysate expressing mutant human TOR1A.
Assay [3] can be described thus: binders of probe aFGF2 on microarray, primary screen, stem cell growth factor project, biochemical, small-molecule microarray, fluorescence 635/667 (AID 1067).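 Also: measures binding of biotinylated aFGF2 protein to printed compounds on slides; z-score merges feature fluorescence and signal-to-noise across triplicate slides.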 The note with it: higher = more signal.
Assay [4] is described as follows: binders of probe aFGF10 on microarray, primary screen, stem cell growth factor project, biochemical, small-molecule microarray, fluorescence 635/667 (AID 1071).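 Also: score merges 667 nm spot intensity and signal to noise from triplicate slides.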 The settings on record: higher = more signal.
Assay [5] concerns the target Neurogenic locus notch homolog protein 2 (Homo sapiens) (UniProt Q04721). The experiment in a line: Notch2 binders on small-molecule microarrays, primary screen, biochemical, small-molecule microarray, 635 nm fluorescence, stem cell growth factors (AID 1073). The note with it: Notch2 binding, higher = more signal.
Assay [6] deals with Pro-neuregulin-1, membrane-bound isoform (Homo sapiens) (UniProt Q02297). Kind of assay: NRG1 binders on small-molecule microarrays, primary screen, psychiatric disease protein project, biochemical, small-molecule microarray, fluorescence 635/667 (AID 1075).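 Also: score combines 667 nm spot fluorescence with signal to noise.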 The settings on record: NRG1 binding, 635 nm fluorescence, higher = more signal.
Assay [7] has as its system Neuregulin-1 EGF-like domain. The experiment in a line: binders of neuregulin-1 EGF-like domain, primary screen, biochemical, small-molecule microarray, 635 nm fluorescence (AID 1081).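 Also: binding of the protein to compounds printed on small-molecule microarray slides.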 The settings on record: small-molecule microarray binding, higher = more signal.
Assay [8] is described as follows: FRG1 promoter luciferase signal modulators, primary screen, FRG1 inhibition for FSHD, cell-based, C2C12 myotubes, firefly/Renilla luciferase, luminescence (AID 1084). The settings on record: higher = more signal, called active from +8 up or from −8 down.
Assay [9] in a line: binders of probe aFST on microarray, primary screen, stem cell growth factor project, biochemical, small-molecule microarray, fluorescence 635/667 (AID 1086).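 Also: score merges 667 nm fluorescence with signal-to-noise of each printed compound spot.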 The settings on record: higher = more signal.
A short description of assay [10]: binders of probe aHhip on microarray, primary screen, stem cell growth factor project, biochemical, small-molecule microarray, fluorescence 635/667 (AID 1087).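 Also: score merges spot fluorescence at 667nm with spot signal to noise ratio.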 The note with it: higher = more signal.
Assay [11] relates to PRMT1 (protein arginine N-methyltransferase 1). The experiment in a line: PRMT1 binders on small-molecule microarrays, primary screen, biochemical, small-molecule microarray, 635 nm fluorescence (AID 1088).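 Also: binding of Prmt1 protein to compounds spotted on small-molecule microarray slides.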 The note with it: small-molecule microarray binding, higher = more signal.
Assay [12] can be described thus: yeast growth modulation, basal conditions, primary screen, YJM789 clinical isolate, OD600, 24 h (AID 1089).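 Also: growth of clinical yeast isolate S. cerevisiae YJM 789 seeded 1000 cells per well; test concentration not given here.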 The note with it: S. cerevisiae YJM789 growth, higher = more signal, called active from +8 up or from −8 down.
Assay [13] in a line: fission yeast growth modulation, primary screen, strain 972, OD600, 24 h, no modulator (AID 1090).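 Also: basal condition with compound alone and no growth modifier present; test concentration not given here.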 The settings on record: S. pombe 972 growth, higher = more signal, called active from +8 up or from −8 down.
Assay [14] is described as follows: S. cerevisiae growth modulation with rapamycin, primary screen, strain BY4716, OD600, 96 h (AID 1091). Also: test concentration not given here. The note with it: higher = more signal, called active from +8 up or from −8 down.
Assay [15] addresses Torsin-1A-interacting protein 2 (Homo sapiens) (UniProt Q8NFQ8). The experiment in a line: LULL1 binders on small-molecule microarray, primary screen, cell lysate, human LULL1 lysate, 635/667 nm fluorescence (AID 1092).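 Also: probe is lysate of COS7 cells overexpressing human LULL1; score merges per-feature 667 nm fluorescence with signal-to-noise.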 The note with it: hLULL1 lysate binding, 635 nm fluorescence, higher = more signal.
A short description of assay [16]: E. coli growth modulation, two-sided OD650, primary screen, E. coli filamentation project, strain DRC41, 24 h (AID 1093).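 Also: MC1000 strain lacking acrAB efflux and sulA so SOS filamentation is blocked; test concentration not given here.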 The settings on record: OD650, 24 h, higher = more signal, called active from +8 up or from −8 down.
Assay [17] is described as follows: small-molecule microarray binders of probe aLefty2, primary screen, biochemical, biotinylated probe, 635/667 nm fluorescence (AID 1094).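 Also: score merges spot fluorescence near 667 nm with spot signal-to-noise ratio.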 The note with it: higher = more signal.
Assay [18] has as its system Noggin (protein binding on small-molecule microarray). The experiment in a line: Noggin binders on small-molecule microarray, primary screen, biochemical, 635/667 nm fluorescence (AID 1095).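 Also: score merges 667 nm feature fluorescence with signal to noise over triplicate slides.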 The settings on record: 635 nm fluorescence, higher = more signal.
Assay [19] deals with Neurogenic locus notch homolog protein 3 (Homo sapiens) (UniProt Q9UM47). Kind of assay: NOTCH3 binders on small-molecule microarray, primary screen, biochemical, 635/667 nm fluorescence (AID 1096). The settings on record: NOTCH3 binding, 635 nm fluorescence, higher = more signal.
The nature of assay [20]: small-molecule microarray binders of probe aEGFR, primary screen, biochemical, biotinylated probe, 635/667 nm fluorescence (AID 1097).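 Also: probe is a biotinylated anti-EGFR antibody binding compounds printed on slides; score combines fluorescence near 667 nm and signal to noise of each spot.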 The settings on record: higher = more signal.

The structures appear in SMILES notation. Activity calls are given as the source filed them.

Sequence of Torsin-1A-interacting protein 2 (Homo sapiens) (Q8NFQ8 whole entry, looked up): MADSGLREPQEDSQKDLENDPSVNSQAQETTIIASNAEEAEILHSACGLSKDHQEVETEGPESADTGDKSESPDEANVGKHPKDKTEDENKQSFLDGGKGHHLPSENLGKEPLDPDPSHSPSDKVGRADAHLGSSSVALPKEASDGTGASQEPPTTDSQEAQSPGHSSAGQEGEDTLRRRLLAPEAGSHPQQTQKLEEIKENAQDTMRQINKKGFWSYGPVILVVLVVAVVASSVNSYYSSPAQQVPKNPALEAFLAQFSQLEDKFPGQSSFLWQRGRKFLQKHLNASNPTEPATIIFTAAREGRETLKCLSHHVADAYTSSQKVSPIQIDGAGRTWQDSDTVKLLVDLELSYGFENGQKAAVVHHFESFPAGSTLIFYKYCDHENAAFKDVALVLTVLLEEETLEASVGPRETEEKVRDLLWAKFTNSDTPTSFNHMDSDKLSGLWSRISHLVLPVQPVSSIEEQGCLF
Sequence of Neurogenic locus notch homolog protein 3 (Homo sapiens) (Q9UM47 whole entry, looked up): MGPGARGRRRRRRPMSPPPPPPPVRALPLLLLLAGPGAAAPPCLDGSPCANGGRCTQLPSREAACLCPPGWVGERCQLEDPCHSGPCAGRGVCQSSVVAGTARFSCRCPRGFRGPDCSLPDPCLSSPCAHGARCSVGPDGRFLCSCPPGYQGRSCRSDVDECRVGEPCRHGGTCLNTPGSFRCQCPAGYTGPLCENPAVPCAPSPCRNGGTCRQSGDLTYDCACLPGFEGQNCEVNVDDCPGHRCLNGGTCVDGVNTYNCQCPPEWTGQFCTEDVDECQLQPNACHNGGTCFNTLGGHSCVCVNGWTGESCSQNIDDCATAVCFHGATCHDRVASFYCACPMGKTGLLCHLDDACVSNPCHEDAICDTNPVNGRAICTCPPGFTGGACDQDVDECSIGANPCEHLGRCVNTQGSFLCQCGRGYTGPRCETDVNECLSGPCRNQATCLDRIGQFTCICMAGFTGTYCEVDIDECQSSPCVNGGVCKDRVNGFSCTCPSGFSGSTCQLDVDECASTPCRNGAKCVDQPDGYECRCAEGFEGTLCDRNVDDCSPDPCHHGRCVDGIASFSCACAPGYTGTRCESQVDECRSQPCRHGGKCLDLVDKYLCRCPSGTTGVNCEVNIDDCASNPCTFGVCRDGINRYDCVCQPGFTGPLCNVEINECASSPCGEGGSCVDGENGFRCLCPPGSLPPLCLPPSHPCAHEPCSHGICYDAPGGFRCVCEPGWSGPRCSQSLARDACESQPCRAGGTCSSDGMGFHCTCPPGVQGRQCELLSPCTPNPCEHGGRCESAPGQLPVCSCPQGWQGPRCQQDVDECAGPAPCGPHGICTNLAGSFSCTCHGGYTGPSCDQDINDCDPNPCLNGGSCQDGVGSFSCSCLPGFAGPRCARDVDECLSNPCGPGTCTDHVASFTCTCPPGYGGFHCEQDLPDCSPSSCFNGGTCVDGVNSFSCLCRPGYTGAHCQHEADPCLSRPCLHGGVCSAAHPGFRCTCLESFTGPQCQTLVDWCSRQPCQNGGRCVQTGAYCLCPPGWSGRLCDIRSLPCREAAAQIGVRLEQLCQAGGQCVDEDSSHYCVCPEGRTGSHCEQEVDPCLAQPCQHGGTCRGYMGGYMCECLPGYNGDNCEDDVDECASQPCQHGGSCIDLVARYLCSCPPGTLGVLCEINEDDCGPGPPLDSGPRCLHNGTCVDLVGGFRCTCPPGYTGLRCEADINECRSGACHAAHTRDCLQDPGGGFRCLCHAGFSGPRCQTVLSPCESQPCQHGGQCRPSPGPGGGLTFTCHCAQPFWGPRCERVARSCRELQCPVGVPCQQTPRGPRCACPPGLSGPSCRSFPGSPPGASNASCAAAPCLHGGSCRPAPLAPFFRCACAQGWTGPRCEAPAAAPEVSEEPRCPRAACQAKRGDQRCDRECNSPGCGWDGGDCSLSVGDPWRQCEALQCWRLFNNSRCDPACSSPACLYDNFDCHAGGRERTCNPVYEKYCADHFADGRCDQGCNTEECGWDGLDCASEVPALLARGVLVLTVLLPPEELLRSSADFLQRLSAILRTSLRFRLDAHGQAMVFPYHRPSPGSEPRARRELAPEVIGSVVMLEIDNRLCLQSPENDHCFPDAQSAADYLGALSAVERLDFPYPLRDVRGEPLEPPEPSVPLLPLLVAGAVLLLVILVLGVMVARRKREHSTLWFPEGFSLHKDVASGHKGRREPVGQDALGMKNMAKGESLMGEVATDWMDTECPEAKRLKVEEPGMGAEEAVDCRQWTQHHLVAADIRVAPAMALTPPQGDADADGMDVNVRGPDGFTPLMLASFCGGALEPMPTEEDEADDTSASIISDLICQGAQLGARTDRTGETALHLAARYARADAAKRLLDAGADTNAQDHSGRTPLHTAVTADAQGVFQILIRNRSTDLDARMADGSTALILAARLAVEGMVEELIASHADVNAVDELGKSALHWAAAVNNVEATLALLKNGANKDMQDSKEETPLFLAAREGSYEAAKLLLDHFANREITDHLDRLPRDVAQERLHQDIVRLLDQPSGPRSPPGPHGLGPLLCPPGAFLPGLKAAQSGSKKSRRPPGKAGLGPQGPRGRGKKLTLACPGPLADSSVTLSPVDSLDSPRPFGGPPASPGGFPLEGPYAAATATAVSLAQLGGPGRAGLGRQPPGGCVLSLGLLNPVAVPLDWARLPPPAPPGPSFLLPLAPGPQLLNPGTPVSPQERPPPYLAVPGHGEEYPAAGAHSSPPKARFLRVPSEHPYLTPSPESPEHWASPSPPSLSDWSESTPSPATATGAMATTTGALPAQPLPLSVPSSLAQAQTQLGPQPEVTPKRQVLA
Sequence of Pro-neuregulin-1, membrane-bound isoform (Homo sapiens) (Q02297 whole entry, looked up, the tested form may be a part, canonical isoform): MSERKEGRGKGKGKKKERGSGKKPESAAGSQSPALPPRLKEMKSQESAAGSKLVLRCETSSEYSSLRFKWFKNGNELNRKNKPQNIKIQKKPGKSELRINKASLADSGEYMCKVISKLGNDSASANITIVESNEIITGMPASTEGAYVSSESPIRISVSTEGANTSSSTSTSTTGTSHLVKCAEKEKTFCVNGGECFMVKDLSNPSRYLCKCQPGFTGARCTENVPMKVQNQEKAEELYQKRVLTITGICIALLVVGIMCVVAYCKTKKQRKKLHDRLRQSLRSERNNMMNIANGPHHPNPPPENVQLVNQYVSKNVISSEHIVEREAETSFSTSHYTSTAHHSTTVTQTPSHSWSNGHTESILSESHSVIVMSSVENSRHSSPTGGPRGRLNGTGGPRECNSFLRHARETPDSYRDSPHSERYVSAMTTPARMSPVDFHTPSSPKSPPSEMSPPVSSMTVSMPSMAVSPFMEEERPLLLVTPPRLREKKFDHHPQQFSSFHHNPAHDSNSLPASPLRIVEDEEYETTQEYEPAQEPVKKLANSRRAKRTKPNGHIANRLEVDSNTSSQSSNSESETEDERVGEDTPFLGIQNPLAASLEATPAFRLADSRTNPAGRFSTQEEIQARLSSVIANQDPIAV

Regarding `O=C1O[C@@H](c2ccccc2)[C@@H](c2ccccc2)N2[C@@H](c3ccc(OCCO)cc3)[C@]3(C(=O)Nc4ccc(C#CC5(O)CCCCCC5)cc43)[C@@H](C(=O)Nc3nc4ccccc4s3)[C@H]12`, the composite z-score in assay [1] was -0.017; in assay [2], 1.17; in assay [3] it was 0.0649; in assay [4] it was 0.517; in assay [5] it was 1.46; in [6] it was 1.51. Further, the composite z-score amounted to 1.24 in [7]; 0.397 in [9]; 0.113 in [10]; 1.55 in assay [11]; 2.96 in assay [15]; 0.0769 in assay [17]. For the same compound, the composite z-score in assay [18] was 1.18; in assay [19] it was 1.07; in assay [20] it was 0.191. The z-score in [8] is 2.48 (inactive); in [12], 2.44 (inactive); in [13], 1.19 (inactive); in assay [14] it was 2.78 (inactive); in [16] it was 0.799 (inactive).

With `C=CCOC(=O)[C@@H]1[C@H]2C(=O)O[C@H](c3ccccc3)[C@H](c3ccccc3)N2[C@H](c2ccc(OCCOC(=O)[C@H]3C[C@H]4C(=O)N5CCC[C@H]5C(=O)N4[C@H]3c3cccc(OCCO)c3)cc2)[C@@]12C(=O)Nc1ccc(I)cc12`, the composite z-score in [1] is -0.0333; in assay [2], 0.546; in assay [3], -0.0538; in assay [4] it was 0.441; in assay [5], 0.596; in [6], 0.499. Also, the composite z-score in [7] was 1.2; in assay [9], 0.182; in assay [10], -0.0767; in assay [11], 1.53; in assay [15], 1.6; in assay [17] it was -0.0125. Moreover, the composite z-score is 1.52 in assay [18], 1.11 in [19] and 0.0238 in assay [20]. For the same compound, the z-score was 1.67 (inactive) in assay [8]; 1.3 (inactive) in assay [12]; 2.38 (inactive) in [13]; 4.79 (inactive) in assay [14]; -0.333 (inactive) in assay [16].

Turning to `C=CCN1C(=O)[C@@]2(O[C@@H](CCn3cc([C@H](O)c4ccccc4)nn3)[C@H]([Si](C)(C)c3ccc(OC)cc3)[C@H]2C)c2cc(N3C(=O)c4cccc5cccc3c45)ccc21`, the composite z-score in assay [1] is 0.241; in assay [2], -0.477; in assay [3], -0.151; in assay [4], -0.215; in [5], -0.902; in [6] it was 0.548. The composite z-score is 0.482 in assay [7]; -0.365 in assay [9]; -0.271 in [10]; 0.183 in assay [11]; 1.5 in assay [15]; -0.189 in assay [17]. Also, the composite z-score was -0.684 in assay [18], -0.193 in [19] and -0.199 in assay [20]. The z-score in [8] was -1.04 (inactive); in assay [12] it was 0.584 (inactive); in assay [13], 1.18 (inactive); in [14], 1.31 (inactive); in [16], -0.76 (inactive).

On to `CC(C)c1nc2cc(Br)ccc2c(=O)o1`, for which the composite z-score in [1] is -0.404; in assay [2] it was 0.109; in [3], 0.0013; in [4], 0.58; in assay [5], 1.39; in assay [6], 1.21. Further, the composite z-score was 0.565 in assay [7]; 0.689 in [9]; -0.146 in [10]; -0.0152 in assay [11]; 2.97 in assay [15]; -0.0823 in assay [17]. Also, the composite z-score in assay [18] was 0.0534; in assay [19] it was 0.567; in [20], -0.0535. The z-score in [8] is 0.604 (inactive); in assay [12], -0.0363 (inactive); in assay [13] it was 0.347 (inactive); in assay [14] it was -0.26 (inactive); in assay [16], 0.501 (inactive).

In the case of `CCCNC(=O)[C@@]1(Sc2ccc(C)cc2)CC(=O)N(Cc2ccccc2Cl)[C@@H]1c1ccc(CO)cc1I`, the composite z-score in assay [1] was 0.746; in [2], -1.23; in [3], -0.127; in assay [4], -0.391; in assay [5], -1.13; in assay [6] it was 1.4. Besides, the composite z-score is 0.895 in assay [7]; 0.0493 in assay [9]; 0.106 in [10]; 0.16 in [11]; 2.08 in assay [15]; 0.328 in [17]. Moreover, the figures for the composite z-score in [18], in [19] and in assay [20] were -1.24, -0.502 and -0.267, respectively. For the same compound, the z-score in [8] was -1.6 (inactive); in assay [12], -1.17 (inactive); in assay [13], -3.81 (inactive); in assay [14], 1.82 (inactive); in [16], 0.545 (inactive).

For the origin of these results see PubChem BioAssay.
